Screens deposited in PubChem BioAssay by National Center for Advancing Translational Sciences (NCATS).
Rows were chosen to be rich in hits. Some 19% of all compounds tested hit in one or more screens of this group.
DT40 TDP1 no CPT: qHTS for Inhibitors of human tyrosyl-DNA phosphodiesterase 1 (TDP1): qHTS in cells in absence of CPT | DT40 Tdp1-/- hTDP1 cells, no CPT, ATP luminescence, 48 h | Potency, µM (doses to about 46.2 µM), without a hit: top-dose activity change, negative = growth inhibition, actives largely listed as inhibitors | 15% of 420,000 active; further: nearly all actives have a fitted effect of over 55% in size
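Camptothecin absent (DMSO only). Human TDP1-complemented DT40 knockout cells, 400 cells/well, 37 °C for minimum 48 hr; ATP measured via CellTiter-Glo, 30 min dark incubation, luminescence.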
RORg inh: inhibitors of mouse ROR gamma transcriptional activity; P51450; Drosophila S2 Gal4-RORgamma UAS-luciferase reporter, 20 h; Potency, µM (top dose mostly 53.6 µM), inactives show at the highest dose activity change, negative = inhibition, usual class: inhibitors; 5.4% of 310,000 active; AID 2551; further: nearly all actives have a fitted effect of over 60% in size
Target sequence (P51450 whole entry, looked up, the tested form may be a part): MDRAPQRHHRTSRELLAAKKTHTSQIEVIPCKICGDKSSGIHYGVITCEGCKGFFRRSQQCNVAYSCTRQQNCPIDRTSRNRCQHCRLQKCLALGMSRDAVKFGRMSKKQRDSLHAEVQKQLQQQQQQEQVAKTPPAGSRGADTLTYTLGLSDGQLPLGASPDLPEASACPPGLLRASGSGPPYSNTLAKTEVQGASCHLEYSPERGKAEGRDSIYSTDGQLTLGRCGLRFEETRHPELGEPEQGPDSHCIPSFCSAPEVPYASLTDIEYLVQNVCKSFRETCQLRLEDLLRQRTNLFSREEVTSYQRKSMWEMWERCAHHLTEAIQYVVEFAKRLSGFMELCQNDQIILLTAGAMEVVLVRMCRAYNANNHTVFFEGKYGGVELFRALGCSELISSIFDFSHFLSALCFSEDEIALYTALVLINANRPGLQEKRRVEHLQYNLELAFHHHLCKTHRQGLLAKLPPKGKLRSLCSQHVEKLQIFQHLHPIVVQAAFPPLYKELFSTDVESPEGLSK
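Using a luciferase readout, inhibitors were identified by reduced reporter activity in Drosophila cells coexpressing a copper-inducible Gal4–ROR gamma fusion and UAS-driven Photinus luciferase, incubated 20 hr after 700 uM copper sulfate.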
TDP1 block: TDP1 (human) enzyme inhibition; Q9NUW8; recombinant TDP1, AlphaScreen DNA substrate cleavage; Potency, µM (titrated, usually from 130 µM), for inactives: top-dose activity change, negative = inhibition, hits mostly inhibitors; 0.28% of 350,000 active; AID 485290; further: nearly all actives have a fitted effect of over 40% in size
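AlphaScreen read-out: signal falls as enzyme removes the 3' tyrosine-FITC from a 5'-biotinylated DNA oligo (15 nM, 5 min, RT). Enzyme was E. coli-made recombinant Tdp1 at 1 nM, exposed to compound for 15 min beforehand; beads 10 ug/ml, 10 min.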
TDP1 cell CPT: growth inhibition of DT40 Tdp1-/-;hTDP1 cells with camptothecin (screen for TDP1 inhibitors) | Potency, µM (top dose mostly 46.2 µM), for inactives: at the highest dose activity change, negative = growth inhibition, usual class: inhibitors | AID 686979 | 12% of 420,000 active | chicken DT40 Tdp1-/-;hTDP1 cells + 20 nM CPT, ATP luminescence, 48 h; further: nearly all actives have a fitted effect of over 55% in size
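Chicken DT40 Tdp1-/- cells complemented with human TDP1, 400 cells/well, exposed to compounds plus 20 nM camptothecin for at least 48 h at 37 C; viability read as ATP content by CellTiter-Glo luminescence.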
Gal4-VP16 FLuc: inhibits Gal4-VP16 luciferase reporter, ROR gamma counter-screen | 3.5% of 310,000 active | Drosophila S2 Gal4-VP16 UAS-luciferase, luminescence, 20 h | AID 2546 | Potency, µM (titrated, usually from 53.6 µM), without a hit: at the top dose activity, negative = inhibition, most hits filed as inhibitors;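 further: Gal4-VP16 expression switched on by copper sulfate through the metallothionein promoter; nearly all actives have a fitted effect of over 50% in size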
Starred values were filed as active, the others as inactive; ? = inconclusive; nt = no result given; [ ] = another dose, or the depositor's remark. The call rests on the fitted dose curve; in most records, active means well fitted curve in the direction sought with a large enough effect; inconclusive means small, poorly fitted or top-dose-only effect, or another doubt; inactive means no such curve, though single readings can be large; an effect the other way counts as inactive or inconclusive. On the % scale 0 is the no-effect control and ±100 the full control effect; potency means the concentration at half of the fitted maximal effect.

SMILES | DT40 TDP1 no CPT | RORg inh | TDP1 block | TDP1 cell CPT | Gal4-VP16 FLuc
O=C1CCCC2=C1Sc1ccc(Cl)cc1N2 | ? | 11% | nt | -25% | 0%
O=C(Nc1nccs1)c1ccc[nH]c1=O | -7% | -3%[1.91 µM] | nt | 9% | 21%
NS(=O)(=O)c1ccc(Cc2ncc(C(F)(F)F)cc2Cl)s1 | ? | -18% | 5% | ? | 21%
C=CC[C@H](CC(=O)OC(C)(C)C)C(=O)OC[C@H]1CCCN1C(=O)[C@H](CC=C)CC(=O)NCCO | -15% | nt | 1% | -2% | nt
CCOC(=O)N1C2C=CC(C2)N1C(=O)OCC | -9% | nt | nt | 13% | nt
O=C(NCC1CCCO1)c1ccc(COc2ccccc2)cc1 (stereo not drawn) | 9% | -4% | 0% | -25% | -4%
Cc1cc(C(=O)CCl)c(C)n1-c1ccon1 | 2.9µM* | 8.9µM* | 1% | 2.3µM* | ?
NC(=O)Cn1c(S(=O)(=O)Cc2ccccc2)nc2ccccc21 | 20% | nt | nt | -9% | nt
COc1ccc(C)cc1NC(=O)CSc1nc2ccccc2nc1N1CCOCC1 | 23µM* | nt | -8% | ? | nt
O=C(NNC1CC(=O)N(c2ccccc2)C1=O)c1ccco1 (stereo not drawn) | -7% | -1% | 8% | -4% | -2%
CCCN(CC(=O)Nc1ccc(F)c(F)c1F)C(=O)C1=COCCO1 | -4% | nt | -1% | -13% | nt
Cc1nc2ccc(NC(=O)CS(=O)(=O)c3ccc(F)cc3)cc2s1 | -11% | nt | 5% | -7% | nt
Cc1cc2c(n1-c1ccc(C(=O)NCc3ccccc3Cl)cc1)CCCC2 | 18µM* | nt | 9% | 23µM* | nt
C=CCC[C@@H](Cc1ccc(F)cc1)C(=O)OCCNC(=O)[C@@H](CC=C)CC(=O)N[C@@H](CO)Cc1ccccc1 | -26% | nt | 0% | ? | nt
O=C(Nc1ccc(OCC(F)(F)C(F)F)c(C(F)(F)F)c1)c1ccccc1O | 18µM* | 7.9µM* | -3% | ? | -8%[0.365 µM]
CCCCn1c(SCc2ccc(Cl)cc2)nc2c1c(=O)[nH]c(=O)n2C | 13µM* | 13% | 2% | 13µM* | ?
O=C(c1ccc([N+](=O)[O-])s1)N1CCN(c2ccccn2)CC1 | 15µM* | -26% | 6%[0.0935 µM] | 23µM* | -5%
Cc1ccc2c(c1)nnn2C1CCN(CC(=O)NCc2ccccc2F)CC1 | -19% | 2% | -4% | 10% | 6%
COc1ccc2[nH]c3c(C)c4ccncc4c(C)c3c2c1 | 0.92µM* | 3.2µM* | 6% | 0.26µM* | 4.5µM*
CCC(=O)N1CCCc2cc(S(=O)(=O)N3CCC(C(=O)NCc4ccc(F)cc4)CC3)ccc21 | -29% | nt | 7% | ? | nt
CC1=NN(C(=O)c2ccccc2Cl)C(O)(c2cccnc2)C1 (stereo not drawn) | 5.8µM* | ? | 8% | ? | ?
CCOCCCNC(=O)c1[nH]c2cc(OC)ccc2c1Sc1ccccc1 | -4% | nt | 9% | -25% | nt
Cc1cc(C)n(-c2nc(NC(C)C)nc(NC(C)C)n2)n1 | 1.5µM* | 0.56µM* | 3% | 1µM* | 2.5µM*
Cc1ccc(Cn2c(CNS(=O)(=O)c3ccc(C(C)(C)C)cc3)nc3cccnc32)cc1 | ? | nt | 11% | ? | nt
Cn1cnnc1SCC(=O)Nc1cc(S(=O)(=O)N2CCCCC2)ccc1Cl | 11% | 14% | 6% | 9% | -7%
COc1ccc(CCC(=O)NCCS(=O)(=O)N2CCN(c3ccccc3OC)CC2)cc1 | 18µM* | 42% | 7% | 21µM* | ?
Clc1ccc(C=NN2CCCCCC2)cc1Cl | -22% | nt | nt | 3% | nt
CC(C)c1ccc(CC(=O)N2CCC2(C)C(=O)Nc2cnc3ccccc3c2)cc1 (stereo not drawn) | ? | nt | nt | 16µM* | nt
